# Data reported in PubChem BioAssay.
# Activity calls are given as the source filed them. Unless noted, the rule behind the calls is not given here.
# What was measured:
# [1] = test system: Wnt5a (protein binding on small-molecule microarray); assay: Wnt5a binders on small-molecule microarray, primary screen, biophysical, 635/667 nm fluorescence (AID 1142); details: 635 nm fluorescence, higher = more signal;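 note: fluorescence read at 667 nm with signal to noise per printed feature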
# [2] = cell viability in Huh7 cells, primary screen, cytotoxicity control for HCV replication inhibitor project, CellTiter-Glo luminescence, basal, 48 h (AID 1143); details: Huh7 HCV replicon, higher = more signal, called active from +8 up or from −8 down;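 note: Huh7 hepatoma cells carrying a hepatitis C replication reporter with no stimulus; test concentration not given here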
# [3] = P. aeruginosa biofilm formation inhibitors, primary screen, PAO1 strain, BacTiter-Glo luminescence, LB-PBS (AID 1144); details: 12 h, higher = more signal
# [4] = CREB reporter modulators without forskolin, primary screen, cell-based, PC12, CRE-LacZ reporter, unstimulated (AID 1145); details: no forskolin, luminescence, 4.5 h, higher = more signal, called active from +8 up or from −8 down
# [5] = CREB reporter modulators under forskolin, primary screen, cell-based, PC12, CRE-LacZ reporter, forskolin-stimulated (AID 1146); details: luminescence, 4.5 h, higher = more signal, called active from +8 up or from −8 down;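 note: PC12 cells with 6xCRE LacZ reporter stimulated by forskolin 10 µM; beta-galactosidase reporter signal reflecting CREB driven transcription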
# [6] = target: Streptavidin (Streptomyces avidinii) (UniProt P22629); assay: streptavidin binders on small-molecule microarray, primary screen, artefact control for SMM compound annotation, biophysical, 635/667 nm fluorescence (AID 1147); details: streptavidin binding, higher = more signal;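 note: signal reflects streptavidin binding to arrayed compounds as a control protein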
# [7] = small-molecule binders of probe aInhba, primary screen, biochemical, small-molecule microarray, 635/667 nm fluorescence (AID 1148); details: higher = more signal;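 note: score merges 667nm spot fluorescence with signal-to-noise for antibody binding to printed compounds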
# Torsin-1A (Homo sapiens) [8] = target: Torsin-1A (Homo sapiens) (UniProt O14656); assay: torsin A binders from cell lysate, primary screen, small-molecule microarray, wild-type, 635/667 nm (AID 1149); details: COS7 hTOR1A-WT lysate, 635 nm fluorescence, higher = more signal
# Torsin-1A (Homo sapiens) [9] = target: Torsin-1A (Homo sapiens) (UniProt O14656); assay: small-molecule binders of mutant TOR1A in lysate, primary screen, cell lysate, small-molecule microarray, COS7 lysate, 635/667 nm fluorescence (AID 1150); details: COS7 hTOR1A mutant lysate, 635 nm fluorescence, higher = more signal;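 note: score pools 667 nm emission and signal to noise measuring lysate protein binding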
# [10] = test system: Sonic hedgehog protein (Shh); assay: small-molecule binders of Shh protein, primary screen, biochemical, small-molecule microarray, 635/667 nm fluorescence (AID 1151); details: small-molecule microarray binding, 635 nm fluorescence; higher = more signal;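 note: Shh protein binding to compounds spotted on small-molecule microarray slides; score combines spot fluorescence intensity with signal-to-noise across triplicate slides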
# Streptavidin (Streptomyces avidinii), sequence (P22629 whole entry, looked up): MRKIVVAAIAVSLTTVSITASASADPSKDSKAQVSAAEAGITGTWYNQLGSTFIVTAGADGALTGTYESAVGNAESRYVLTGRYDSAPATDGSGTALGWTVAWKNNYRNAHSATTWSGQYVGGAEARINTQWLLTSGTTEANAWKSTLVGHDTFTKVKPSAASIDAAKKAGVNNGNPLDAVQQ
# Torsin-1A (Homo sapiens), sequence (O14656 whole entry, looked up): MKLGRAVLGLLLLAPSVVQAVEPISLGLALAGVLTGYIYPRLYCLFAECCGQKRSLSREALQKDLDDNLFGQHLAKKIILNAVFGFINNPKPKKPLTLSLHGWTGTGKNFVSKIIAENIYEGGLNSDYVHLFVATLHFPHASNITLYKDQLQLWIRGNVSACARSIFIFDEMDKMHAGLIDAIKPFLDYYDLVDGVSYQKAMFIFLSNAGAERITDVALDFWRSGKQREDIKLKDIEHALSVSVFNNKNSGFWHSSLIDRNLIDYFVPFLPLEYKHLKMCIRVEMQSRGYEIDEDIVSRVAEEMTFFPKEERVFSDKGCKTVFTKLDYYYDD
SMILES,composite z-score [1],z-score [2],z-score [3],z-score [4],z-score [5],composite z-score [6],composite z-score [7],composite z-score (Torsin-1A (Homo sapiens) [8]),composite z-score (Torsin-1A (Homo sapiens) [9]),composite z-score [10]
C[C@@H]1NC(=O)[C@@H](C)COC(=O)[C@H](C)NC(=O)[C@@H](C)COC1=O,0.192,-3.21 (inactive),-0.906 (inactive),0.427 (inactive),-0.105 (inactive),-0.335,-0.0791,0.179,-0.231,0.234
CCOC(=O)[C@H](CC(C)C)NC(=O)CCC1CC(OC(=O)NCc2cccc3ccccc23)CC2(CCCC(COC(=O)NCc3cccc(C(F)(F)F)c3)O2)O1 (stereo not given in full),-0.0645,-0.0149 (inactive),-0.658 (inactive),0.288 (inactive),-0.274 (inactive),0.626,-0.0872,0.27,0.261,0.258
CCOC(=O)[C@H](Cc1ccccc1)NC(=O)OC1CC(CCC2CC(CC)=NO2)OC2(CCCC(COC(=O)NCCC(C)C)O2)C1 (stereo not given in full),0.0453,-0.24 (inactive),0.636 (inactive),0.105 (inactive),0.703 (inactive),0.851,-0.154,-0.182,0.225,0.135
C=C(C)C(=O)OCC1CN2[C@@H](CC[C@@H](C)[C@@H]2c2ccc(Br)cc2)C(=O)O1 (stereo not given in full),0.192,-0.295 (inactive),1.34 (inactive),1.91 (inactive),-0.0828 (inactive),0.33,-0.0627,-0.2,1.13,0.486
COC(=O)[C@@H]1CC[C@@H](C)[C@H](c2ccc(Br)cc2)N1,-0.0771,-1.09 (inactive),0.328 (inactive),-0.258 (inactive),-1.02 (inactive),-0.165,-0.249,0.303,0.145,-0.139
CCOC(=O)[C@H](Cc1ccccc1)NC(=O)CCC1CC(OC(=O)NCCc2ccc(F)cc2)CC2(CCCC(COC(=O)NCCc3ccc(Cl)cc3)O2)O1 (stereo not given in full),0.108,-0.0147 (inactive),-0.288 (inactive),-0.526 (inactive),0.483 (inactive),0.391,-0.0494,0.371,0.837,0.726
COC(=O)CC=C[C@@H](C)[C@@H](C=NOCC[C@@H]1C=C[C@H](OC(C)=O)[C@@H](COC(C)=O)O1)OC,0.38,0.309 (inactive),0.711 (inactive),-0.557 (inactive),0.0921 (inactive),-0.227,0.0565,0.563,0.359,0.19
CC(=O)OC[C@H]1O[C@@H](ON=C(C)CCN2CCCc3nc(C)c(C)cc32)[C@H](OC(C)=O)[C@@H](OC(C)=O)[C@@H]1OC(C)=O,0.237,-2.36 (inactive),-0.731 (inactive),1.89 (inactive),-0.112 (inactive),0.345,-0.0626,-0.164,0.604,1.06
C[C@@H]1CC[C@H]2C(=O)O[C@@H](COc3ccc(C(C)(C)C)cc3)CN2[C@@H]1c1ccc(Br)cc1,-0.176,0.301 (inactive),0.256 (inactive),0.764 (inactive),0.403 (inactive),-0.259,-0.0987,-0.351,-0.188,-0.445
C[C@@H]1CC[C@H]2C(=O)O[C@@H](Cc3ccccc3)CN2[C@H]1c1ccc(Br)cc1,-0.0729,-0.309 (inactive),0.502 (inactive),0.583 (inactive),-0.143 (inactive),-0.0253,-0.133,0.433,0.533,0.656
COc1cc(O)c(C(=O)C=Cc2ccc3c(c2)OCO3)c(OC)c1,0.0926,-2.56 (inactive),1.1 (inactive),0.286 (inactive),0.528 (inactive),-0.379,-0.0332,-0.404,-0.19,0.782
CC[C@@H](c1ccccc1)n1c(=O)n2n(c1=O)[C@H]1[C@H](O)[C@@H]3O[C@@H]3C(=O)[C@H]1CC2,-0.0319,-3.57 (inactive),0.206 (inactive),-1.02 (inactive),2.92 (inactive),0.092,-0.0762,0.0045,-0.146,0.678
C#CCCCON=C1C[C@@H](O)[C@@H](O)[C@@H]2[C@@H]3C(=O)N(C(C)(C)C)C(=O)[C@@H]3CC[C@H]12,-0.19,0.0285 (inactive),0.189 (inactive),0.608 (inactive),0.0692 (inactive),0.941,0.0228,-0.309,-0.123,-0.914
CCOC(=O)[C@H](CC(C)C)NC(=O)CCC1CC(OC(=O)NCc2cccc3ccccc23)CC2(CCCC(COC(=O)NCCc3ccc(Cl)cc3)O2)O1 (stereo not given in full),0.0502,-0.933 (inactive),-1.39 (inactive),-0.707 (inactive),-1.17 (inactive),0.614,-0.0987,0.549,0.372,0.728
CC(=O)OC[C@H]1O[C@H](C#Cc2ccccc2)C=C[C@@H]1OC(C)=O,-0.118,-2.96 (inactive),0.908 (inactive),-0.256 (inactive),3.76 (inactive),0.0752,-0.182,0.398,-0.0454,0.337
CCCCC#C[C@@H]1C=C[C@H](OC(C)=O)[C@@H](COC(C)=O)O1,0.03,-4.37 (inactive),0.713 (inactive),-0.976 (inactive),2.86 (inactive),0.202,-0.154,0.568,0.234,0.437
Cc1ccc(S(=O)(=O)N[C@@H]2COC(=O)[C@@H](C)COC(=O)CC=C[C@H]2C)cc1,-0.278,0.215 (inactive),-0.736 (inactive),-0.116 (inactive),-0.549 (inactive),0.095,0.0633,0.399,0.366,0.472
CC(=O)OC[C@H]1O[C@H](CC=NO[C@H](C)c2cn([C@H](CO)Cc3ccccc3)nn2)C=C[C@@H]1OC(C)=O,0.315,0.089 (inactive),-0.738 (inactive),0.839 (inactive),0.731 (inactive),1.35,-0.218,0.56,0.579,0.805
COC(=O)[C@H]1O[C@@H](c2c(OC)c(OC)c(C)c(OC)c2OC)[C@H](C)[C@@H](O)[C@H]1C,0.2,0.299 (inactive),-0.895 (inactive),0.564 (inactive),1.12 (inactive),0.353,0.141,0.859,0.295,0.434
CC(C)CON=C1C[C@@H](O)[C@@H](O)[C@@H]2[C@@H]3C(=O)N(C(C)(C)C)C(=O)[C@@H]3CC[C@H]12,-0.147,0.419 (inactive),-0.208 (inactive),-0.116 (inactive),0.366 (inactive),-0.312,-0.125,0.324,0.329,-0.739
CO[C@H]1COC(=O)CC=C[C@H](C)COC(=O)[C@@H](C)NC(=O)CC=C[C@@H]1C,0.042,-2.06 (inactive),-1.59 (inactive),-0.31 (inactive),-0.0543 (inactive),0.0677,-0.25,2.78,2.8,2.08
CCc1cc2c(nc1CC)CCN(CCC(C)=NOC[C@H]1O[C@H](c3ccccc3)C=C[C@@H]1Oc1ccc(OC)cc1)C2,-0.363,-4.11 (inactive),-1.57 (inactive),5.73 (inactive),0.28 (inactive),2.21,-0.0093,0.15,0.274,0.839
CCOC(=O)[C@H](CC(C)C)NC(=O)CCC1CC(OC(=O)NCCc2ccc(F)cc2)CC2(CCCC(COC(=O)NCCOc3ccccc3)O2)O1 (stereo not given in full),0.32,-1.81 (inactive),-0.446 (inactive),0.469 (inactive),0.127 (inactive),0.939,0.336,0.0137,0.15,1.01
COC(=O)CC=C[C@@H](C)[C@@H](C=NO[C@@H](C)c1cn([C@H](CO)Cc2ccccc2)nn1)OC,-0.251,-0.323 (inactive),-0.54 (inactive),0.597 (inactive),0.0826 (inactive),0.303,-0.128,0.652,0.278,0.469
CC(C)(C)N1C(=O)[C@H]2[C@H]3[C@H](O)[C@H](O)CC(=O)[C@@H]3CC[C@H]2C1=O,-0.0326,-1.07 (inactive),-0.25 (inactive),-0.93 (inactive),-0.785 (inactive),0.179,-0.109,0.236,0.261,0.525
CC(C)CCN1CCc2nc(COc3ccccc3)c3c(c2C1)CO[C@@H](C)C3,0.0335,-0.265 (inactive),-0.372 (inactive),3.36 (inactive),-1.3 (inactive),0.414,0.0649,0.335,0.434,-0.284
C#CCCCON=C1C[C@@H](O)[C@@H](O)[C@@H]2[C@@H]3C(=O)N(C(C)(C)C)C(=O)[C@@H]3CC[C@@H]12,0.0416,0.536 (inactive),0.945 (inactive),0.785 (inactive),0.262 (inactive),0.0462,-0.0762,-0.196,0.348,-1.22
CCCNC(=O)OC[C@H]1O[C@H](c2ccccc2)C=C[C@@H]1Oc1ccc(OC)cc1,-0.0663,-0.234 (inactive),0.404 (inactive),0.735 (inactive),-0.353 (inactive),1.48,-0.0719,-0.131,0.144,0.0199
